Paper PMC4336329 (PLoS ONE, 2015)
About 14,000 (4.5%) of roughly 310,000 compounds showed an effect of 50% or more. Effects have a minus sign here. Shown is part of a subset that was picked to be rich in strong results.

Molecular target: human ether-à-go-go-related gene (hERG) potassium channel (human, UniProt Q12809)
Test: primary screen, population patch clamp on CHO cells stably expressing hERG; higher = less effect of the substance
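Note: peak tail current of the secondary pulse compared with the same well before compound.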

Sequence of human ether-à-go-go-related gene (hERG) potassium channel (Q12809 whole entry, looked up): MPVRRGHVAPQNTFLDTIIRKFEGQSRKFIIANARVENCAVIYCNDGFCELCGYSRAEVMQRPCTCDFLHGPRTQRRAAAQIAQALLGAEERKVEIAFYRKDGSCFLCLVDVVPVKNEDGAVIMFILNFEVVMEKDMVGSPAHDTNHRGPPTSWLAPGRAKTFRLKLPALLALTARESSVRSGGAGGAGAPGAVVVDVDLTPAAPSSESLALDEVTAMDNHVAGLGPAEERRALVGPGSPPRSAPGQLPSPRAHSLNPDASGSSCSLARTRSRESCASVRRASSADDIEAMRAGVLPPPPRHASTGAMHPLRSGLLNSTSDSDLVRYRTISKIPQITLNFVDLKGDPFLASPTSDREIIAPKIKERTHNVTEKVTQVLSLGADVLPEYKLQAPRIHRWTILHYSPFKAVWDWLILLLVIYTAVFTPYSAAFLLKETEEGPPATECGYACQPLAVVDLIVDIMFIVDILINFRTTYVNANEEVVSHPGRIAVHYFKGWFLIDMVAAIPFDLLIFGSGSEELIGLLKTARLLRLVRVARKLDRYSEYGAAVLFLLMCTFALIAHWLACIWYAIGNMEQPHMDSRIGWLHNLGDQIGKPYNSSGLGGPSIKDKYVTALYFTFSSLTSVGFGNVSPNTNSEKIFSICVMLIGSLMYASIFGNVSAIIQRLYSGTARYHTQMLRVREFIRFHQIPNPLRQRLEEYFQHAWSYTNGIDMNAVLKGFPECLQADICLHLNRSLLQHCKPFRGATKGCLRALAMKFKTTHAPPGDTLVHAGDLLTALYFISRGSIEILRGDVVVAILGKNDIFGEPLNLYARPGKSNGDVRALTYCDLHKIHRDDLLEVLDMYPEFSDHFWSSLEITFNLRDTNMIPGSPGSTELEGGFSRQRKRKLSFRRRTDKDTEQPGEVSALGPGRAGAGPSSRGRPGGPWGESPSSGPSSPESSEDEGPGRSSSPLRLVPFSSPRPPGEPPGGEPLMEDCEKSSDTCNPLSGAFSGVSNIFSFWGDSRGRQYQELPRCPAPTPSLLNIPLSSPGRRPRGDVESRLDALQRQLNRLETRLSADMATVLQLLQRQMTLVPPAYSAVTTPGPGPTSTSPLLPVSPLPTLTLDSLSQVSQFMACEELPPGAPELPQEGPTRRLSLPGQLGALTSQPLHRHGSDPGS

Point of comparison: `COc1ccc(NC(=O)CN2CCN(S(=O)(=O)c3ccc(F)cc3)CC2)cc1Cl`, “hERG current change (%, negative = inhibition) at 10uM” value -1.67%. Against it:
- Nc1cc(=O)[nH]c(N)n1 — higher, 15.9%
- CCc1cccc(NC(=O)CNC(=O)N2CC(=O)Nc3ccccc32)c1 — lower, -8.55%
- Cc1ccc(S(=O)(=O)N(C)C)cc1NC(=O)COC(=O)c1c(-c2ccccc2)noc1C — lower, -24.8%
- CCOC(=O)N1CCN(CC(O)COc2c(C)cc(C)cc2C)CC1.Cl (stereo not drawn) — lower, -18%
- COc1cc(CN2CCCCCC2)cc(OC)c1OC.O=C(O)C(=O)O — higher, 13.8%
- COc1cc(CN2CCN(C(=O)c3ccccc3F)CC2)cc(OC)c1OC.O=C(O)C(=O)O — higher, 6.56%
- COc1cc(CN2CCN(Cc3ccc(C(F)(F)F)cc3)CC2)cc(OC)c1OC.O=C(O)C(=O)O — lower, -54.1%
- COc1cc(OC)c(OC)cc1CN1CCN(Cc2ccc(C(F)(F)F)cc2)CC1 — lower, -42.3%
- COc1cc(CN2CCN(S(=O)(=O)c3ccc(F)cc3)CC2)cc(OC)c1OC.O=C(O)C(=O)O — lower, -5.89%
- COc1cc(CN2CCN(C(=O)c3ccc(-c4ccccc4)cc3)CC2)cc(OC)c1OC.O=C(O)C(=O)O — lower, -54.7%
- COc1ccc(CN2CCN(Cc3ccc(C(F)(F)F)cc3)CC2)c(OC)c1.O=C(O)C(=O)O — lower, -74.1%
- COc1cc(CN2CCN(C(=O)c3cccc4ccccc34)CC2)cc(OC)c1OC.O=C(O)C(=O)O — higher, 4.24%
- COc1cccc(CN2CCN(C(=O)c3ccc(-c4ccccc4)cc3)CC2)c1OC.O=C(O)C(=O)O — lower, -5.41%
- COc1cc(CN2CCN(C(=O)COc3ccccc3)CC2)cc(OC)c1OC — lower, -14.1%
- COc1cc(CN2CCN(C(O)(c3ccccc3)c3ccccc3)CC2)cc(OC)c1OC.O=C(O)C(=O)O — lower, -55.1%
- COc1ccccc1C1CCN(c2ccc(CO)cc2[N+](=O)[O-])CC1 — higher, 4.52%
- O=C(Nc1cccc2ccccc12)c1cnsn1 — higher, 5.58%
- COC(=O)c1c(C(=O)OC)c2ccccn2c1C(=O)c1ccccc1 — higher, 6.74%
- COCCNC(=O)Cn1nc(-c2ccc(C)cc2)ccc1=O — higher, 8.83%
- CCOc1ccc(C(NC(=O)c2ccco2)c2ccc(OC)c(OC)c2)cc1 (stereo not drawn) — lower, -39.9%
- O=C(NC(=S)NC1CCS(=O)(=O)C1)c1ccccc1 (stereo not drawn) — higher, 14.6%
- O=C(Nc1cccc(S(=O)(=O)N2CCOCC2)c1)c1ccccc1[N+](=O)[O-] — higher, 0.195%
- O=C(CSc1nc2ncc(Cl)cc2[nH]1)Nc1cccc(F)c1 — higher, 12.8%
- FC(F)(F)c1ccc(CN2CCN(Cc3ccco3)CC2)cc1.O=C(O)C(=O)O — higher, 0.168%
- COc1ccc(CN2CCN(Cc3ccc(C(F)(F)F)cc3)CC2)cc1.O=C(O)C(=O)O — lower, -65.7%
- CS(=O)(=O)N1CCN(Cc2ccc(C(F)(F)F)cc2)CC1.O=C(O)C(=O)O — higher, 0.441%
- COc1cccc(C(=O)N2CCN(Cc3ccc(OC)cc3OC)CC2)c1.O=C(O)C(=O)O — lower, -38.9%
- COc1ccc(CN2CCN(Cc3ccc(C)cc3)CC2)c(OC)c1.O=C(O)C(=O)O — lower, -70.3%
- O=c1ccc(-c2ccccc2)nn1Cc1ccc(Cl)cc1 — higher, 2.52%
- COc1ccc(N2Cc3ccccc3C2=O)cc1 — higher, 16.2%
- COc1cc(NC(=O)c2ccc(Cl)cc2)c(Cl)cc1NC(=O)c1cccnc1 — higher, 1.74%
- N#C/C(=C/c1ccc(N2CCCCCC2)o1)c1ccc(Cl)cc1 — lower, -3.68%
- COc1cccc(NC(=O)CN2CCN(c3ccccc3F)CC2)c1 — lower, -9.18%
- COc1cccc(NC(=O)CN2CCN(CC(=O)Nc3ccc(F)cc3)CC2)c1 — lower, -80.3%
- COc1cccc(NC(=O)CN2CCN(c3ccc(F)cc3)CC2)c1 — lower, -17%
- COc1ccc(NC(=O)CN2CCN(c3nc(-c4ccc(F)cc4)cs3)CC2)c(OC)c1 — higher, 20.7%
- COc1ccc(NC(=O)CN2CCN(c3ccc(F)cc3)CC2)cc1Cl — lower, -5.96%
- CCOc1ccc(NC(=O)CN2CCN(CC(=O)Nc3ccc(OC)cc3OC)CC2)cc1 — lower, -74.2%
- COc1ccc(NC(=O)CN2CCN(CC(=O)Nc3ccc(F)cc3)CC2)c(OC)c1 — lower, -80.4%
- COc1ccc(C(=O)C2CCN(CC(=O)Nc3ccc(OC)cc3OC)CC2)cc1 — lower, -18.1%
- COc1ccc(NC(=O)CN2CCN(CC(=O)Nc3ccc(F)cc3)CC2)cc1Cl — lower, -80.5%
- COc1ccc(NC(=O)CN2CCc3ccccc3C2)c(OC)c1 — lower, -6.9%
- Cc1ccc(NC(=O)CSC(N)=O)cc1Cl — higher, 7.5%
- Cn1c2ccccc2c(=O)c2ccc(F)cc21 — higher, 0.557%
- COc1ccc(-c2cc(C(=O)N3CCCC3)c3ccccc3n2)cc1OC — higher, 5.86%
- CCCCc1nnc(NC(=O)C23CC4CC(CC(NC(C)=O)(C4)C2)C3)s1 — lower, -1.81%
- O=C(Nc1cccnc1)c1ccccc1-c1nc(-c2ccccc2F)no1 — lower, -16.4%
- N#Cc1nc(-c2ccccc2)oc1N1CCC(C(N)=O)CC1 — higher, 9.26%
- O=S(=O)(NCC1CCN(S(=O)(=O)c2ccccc2)CC1)c1ccccc1 — lower, -9.78%
- Cc1ccc(C2N(c3ccc(Cl)cc3)C(=O)N3CCCN23)cc1 (stereo not drawn) — higher, -1.05%
- CCc1nc(SCC(=O)Nc2nnc(CC)s2)c2c(C)c(C)sc2n1 — higher, 8.99%
- CCOc1ccc(NC(=O)CN2CCN(CC(=O)Nc3ccccc3OC)CC2)cc1 — lower, -74.1%
- COc1ccccc1NC(=O)CN1CCN(CC(=O)Nc2ccc(OCc3ccccc3)cc2)CC1 — lower, -25.1%
- COc1ccccc1NC(=O)CN1CCN(CC(=O)Nc2ccc(S(N)(=O)=O)cc2)CC1 — lower, -27.8%
- C(#CCN1CCCC1)CC(c1ccccc1)c1ccccc1.Cl — lower, -50.5%
- OC(C#CCN1CCCC1)c1ccccc1 (stereo not drawn) — lower, -2.28%
- OCCN1CCN(CC#CCC(c2ccccc2)c2ccccc2)CC1 — lower, -22.9%
- COc1cc(OC)c(C(=O)NCCCn2ccnc2)cc1OC.Cl — higher, 13%
- OC[C@H]1O[C@@H](n2cnc3c(NC4CCCC4)ncnc32)[C@H](O)[C@@H]1O — higher, 10.4%
- OC(CNCc1ccco1)Cn1c2ccccc2c2ccccc21 (stereo not drawn) — lower, -58.4%
- OC(CNCc1ccco1)Cn1c2ccc(Br)cc2c2cc(Br)ccc21 (stereo not drawn) — higher, -0.0278%
- OCCNCC(O)Cn1c2ccccc2c2ccccc21 (stereo not drawn) — higher, 10.2%
- COc1ccc(OC)c(NC(=O)[C@@H]2CCCN2C(=O)c2cccs2)c1 — lower, -2.19%
- CC(C)(C)c1ccc(C(=O)NNC(=O)CCc2ccccc2)cc1 — higher, 7.16%
- Cc1ccc(C(C(=O)NC2CCCC2)N(Cc2ccc3c(c2)OCO3)C(=O)c2snc(C(N)=O)c2N)cc1 (stereo not drawn) — higher, 10.7%
- COCCNC(=S)N1CCN(c2ccc(Cl)cc2)CC1 — lower, -12.9%
- CCNC(=S)N1CCN(c2ccc([N+](=O)[O-])cc2)CC1 — lower, -64.5%
- COCCCNC(=S)N1CCN(c2ccccc2)CC1 — higher, 12.9%
- C=CCNC(=S)N1CCN(c2ccccc2Cl)CC1 — lower, -6.87%
- Cc1cccc(C(=O)NC(=S)N2CCN(c3ccc([N+](=O)[O-])cc3)CC2)c1 — lower, -2.77%
- CCCC(=O)NC(=S)N1CCN(c2ccc([N+](=O)[O-])cc2)CC1 — lower, -20.7%
- O=[N+]([O-])c1ccc(N2CCN(C(=S)NCc3ccc(Cl)cc3)CC2)cc1 — lower, -8.05%
- CNC(=S)N1CCN(c2ccc([N+](=O)[O-])cc2)CC1 — lower, -65.1%
- C=CCNC(=S)N1CCN(c2ccc([N+](=O)[O-])cc2)CC1 — lower, -63.6%
- O=[N+]([O-])c1ccc(N2CCN(C(=S)Nc3ccccc3)CC2)cc1 — lower, -4.16%
- O=[N+]([O-])c1ccc(N2CCN(C(=S)Nc3ccc(F)cc3F)CC2)cc1 — lower, -18.5%
- COCCCNC(=S)N1CCN(c2ccc([N+](=O)[O-])cc2)CC1 — lower, -68%
- CCCC(=O)Nc1nc2nc(C)cc(=O)n2[nH]1 — higher, 1.2%
- Cc1cc(C)c2c(=O)[nH]n(C3CC(C)N(C)CC3C)c2n1 (stereo not drawn) — higher, 4.5%
- CC1(C)Cc2c(sc3nc(-c4cccs4)n(N)c(=O)c23)CO1 — lower, -22.5%
- CCN(c1cccc(C)c1)S(=O)(=O)c1ccc2c(c1)NC(=O)CS2 — lower, -7.28%
- Cc1nnc2ccc(Oc3ccc(-c4ccccc4)cc3)nn12 — lower, -5.63%
- CCC1C(c2ccccc2)NC(c2ccccc2)CC1(O)c1ccc(F)cc1.Cl (stereo not drawn) — higher, 11.4%
- Cc1ccc(SCc2cn3c(C)cc(C)nc3n2)cc1 — lower, -67.1%
- Cc1cc(C)n2cc(CSCc3ccccc3)nc2n1 — lower, -36.9%
- Cc1cc(C)nc(SCc2cn3c(C)cccc3n2)n1 — higher, 6.36%
- Cc1cccc2nc(CSc3ccc(Cl)cc3)cn12 — lower, -74.3%
- Cc1cc(C)n2cc(CSc3ccc(Br)cc3)nc2n1 — lower, -63.8%
- Cc1ccc2nc(SCc3cn4c(C)cc(C)nc4n3)[nH]c2c1 — lower, -20.9%
- Cc1cc(C)n2cc(CSc3ncn[nH]3)nc2n1 — higher, 0.809%
- Clc1ccc(SCc2cn3ccccc3n2)cc1 — lower, -18.1%
- Cc1cc(C)n2cc(CSc3nc4cc(Cl)ccc4o3)nc2n1 — lower, -68.1%
- Cc1cc(C)n2cc(CSc3nnc(-c4ccccc4)o3)nc2n1 — lower, -38.3%
- Cc1ccnc(SCc2cn3c(C)cc(C)nc3n2)n1 — lower, -3.93%
- O=c1cc(CSc2nc3cc(Cl)ccc3o2)nc2sccn12 — higher, 10.4%
